Measurements as given in the supplement of paper PMC11732987, “Enantioselective OTUD7B fragment discovery through chemoproteomics screening and high-throughput optimisation” (Communications Chemistry, 2025).

Legend:
Test in all cases: log2 ratio of Biotin-Ahx-Ub-VS probe labelling (fragment/DMSO); higher = less target engagement (more negative = stronger competition), active = hit call of the paper (q ≤ 0.05, log2 ratio ≤ -1)
Conditions in all cases: compound concentration: 200 uM; treatment time: 3 h
USP34 = USP34 (UniProt Q70CQ2)
Outline: (§1)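 HEK293T lysate (495 µg per sample, in Tris/CHAPS/IGEPAL buffer with protease inhibitors) was exposed in triplicate for 3 h to fragment at 200 µM or to vehicle, then to Biotin-Ahx-Ub-VS at 0.5 µM final for 1 h. Labelled DUBs were enriched on NeutrAvidin, digested with LysC and trypsin, and analysed by diaPASEF LC-MS/MS. Spectronaut label-free quantities were normalised to the global median, and values are average log2 ratios of fragment over vehicle from an unpaired t-test. Only proteins with ≥2 unique peptides were used.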

USP36 = target: T1, USP36 (UniProt Q9P275)
T1 sequence (whole entry): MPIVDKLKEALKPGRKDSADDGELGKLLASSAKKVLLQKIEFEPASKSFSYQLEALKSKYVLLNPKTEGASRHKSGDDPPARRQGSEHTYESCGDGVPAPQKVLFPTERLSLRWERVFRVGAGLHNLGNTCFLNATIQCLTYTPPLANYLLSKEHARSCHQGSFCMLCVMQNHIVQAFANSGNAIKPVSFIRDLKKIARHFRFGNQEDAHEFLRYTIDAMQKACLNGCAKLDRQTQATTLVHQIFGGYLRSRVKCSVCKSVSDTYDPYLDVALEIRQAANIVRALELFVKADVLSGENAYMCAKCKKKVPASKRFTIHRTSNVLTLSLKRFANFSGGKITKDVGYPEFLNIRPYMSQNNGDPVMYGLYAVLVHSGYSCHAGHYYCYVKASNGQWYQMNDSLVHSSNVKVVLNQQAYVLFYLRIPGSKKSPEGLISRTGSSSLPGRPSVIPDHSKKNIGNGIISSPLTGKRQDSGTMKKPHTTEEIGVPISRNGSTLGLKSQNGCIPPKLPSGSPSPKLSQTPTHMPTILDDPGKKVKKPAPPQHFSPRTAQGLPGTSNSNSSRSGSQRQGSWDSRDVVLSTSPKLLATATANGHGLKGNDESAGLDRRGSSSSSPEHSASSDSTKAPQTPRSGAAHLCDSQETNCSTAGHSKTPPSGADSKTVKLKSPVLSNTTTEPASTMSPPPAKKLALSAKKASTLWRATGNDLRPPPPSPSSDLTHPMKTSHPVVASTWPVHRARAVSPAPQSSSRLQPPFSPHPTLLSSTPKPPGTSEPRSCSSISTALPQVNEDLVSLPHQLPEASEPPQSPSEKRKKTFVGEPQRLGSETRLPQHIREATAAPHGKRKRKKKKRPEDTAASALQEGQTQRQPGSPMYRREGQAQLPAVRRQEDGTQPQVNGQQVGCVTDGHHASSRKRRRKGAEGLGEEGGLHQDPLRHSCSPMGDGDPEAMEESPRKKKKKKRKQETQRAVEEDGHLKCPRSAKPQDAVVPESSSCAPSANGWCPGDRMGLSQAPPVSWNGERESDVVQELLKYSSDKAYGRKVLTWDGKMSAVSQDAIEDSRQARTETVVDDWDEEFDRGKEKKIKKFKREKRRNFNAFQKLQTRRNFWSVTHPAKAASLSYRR
Outline: as §1

USP38 = target: T2, USP38 (UniProt Q8NB14)
T2 sequence (whole entry): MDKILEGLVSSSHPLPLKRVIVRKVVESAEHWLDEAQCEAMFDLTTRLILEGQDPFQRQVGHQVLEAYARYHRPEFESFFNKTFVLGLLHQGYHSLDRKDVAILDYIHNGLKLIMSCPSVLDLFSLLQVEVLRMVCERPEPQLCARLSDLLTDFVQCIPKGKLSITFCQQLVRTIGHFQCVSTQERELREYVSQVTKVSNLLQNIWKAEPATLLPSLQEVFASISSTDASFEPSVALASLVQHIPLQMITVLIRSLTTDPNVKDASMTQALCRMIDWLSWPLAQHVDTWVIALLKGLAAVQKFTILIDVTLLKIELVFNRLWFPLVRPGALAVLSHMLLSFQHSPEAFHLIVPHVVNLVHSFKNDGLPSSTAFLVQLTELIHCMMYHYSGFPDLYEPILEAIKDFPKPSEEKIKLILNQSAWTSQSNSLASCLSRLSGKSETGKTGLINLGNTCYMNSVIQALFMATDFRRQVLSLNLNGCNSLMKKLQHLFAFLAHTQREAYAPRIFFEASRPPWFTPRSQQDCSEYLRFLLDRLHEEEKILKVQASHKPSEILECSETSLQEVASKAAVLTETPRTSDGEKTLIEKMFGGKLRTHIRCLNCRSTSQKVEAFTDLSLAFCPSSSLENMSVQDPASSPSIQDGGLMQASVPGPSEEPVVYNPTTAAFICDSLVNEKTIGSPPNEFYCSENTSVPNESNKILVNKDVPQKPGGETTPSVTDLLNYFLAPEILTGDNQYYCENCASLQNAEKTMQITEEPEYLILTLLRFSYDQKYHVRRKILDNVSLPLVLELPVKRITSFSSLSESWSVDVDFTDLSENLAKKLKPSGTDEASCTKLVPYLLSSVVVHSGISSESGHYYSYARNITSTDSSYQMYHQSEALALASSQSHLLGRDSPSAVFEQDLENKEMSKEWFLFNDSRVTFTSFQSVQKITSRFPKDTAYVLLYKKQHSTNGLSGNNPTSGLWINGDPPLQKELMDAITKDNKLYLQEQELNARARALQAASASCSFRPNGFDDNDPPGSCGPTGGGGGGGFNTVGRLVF
Outline: as §1

USP39 = target: T3, USP39 (UniProt Q53GS9)
T3 sequence (whole entry): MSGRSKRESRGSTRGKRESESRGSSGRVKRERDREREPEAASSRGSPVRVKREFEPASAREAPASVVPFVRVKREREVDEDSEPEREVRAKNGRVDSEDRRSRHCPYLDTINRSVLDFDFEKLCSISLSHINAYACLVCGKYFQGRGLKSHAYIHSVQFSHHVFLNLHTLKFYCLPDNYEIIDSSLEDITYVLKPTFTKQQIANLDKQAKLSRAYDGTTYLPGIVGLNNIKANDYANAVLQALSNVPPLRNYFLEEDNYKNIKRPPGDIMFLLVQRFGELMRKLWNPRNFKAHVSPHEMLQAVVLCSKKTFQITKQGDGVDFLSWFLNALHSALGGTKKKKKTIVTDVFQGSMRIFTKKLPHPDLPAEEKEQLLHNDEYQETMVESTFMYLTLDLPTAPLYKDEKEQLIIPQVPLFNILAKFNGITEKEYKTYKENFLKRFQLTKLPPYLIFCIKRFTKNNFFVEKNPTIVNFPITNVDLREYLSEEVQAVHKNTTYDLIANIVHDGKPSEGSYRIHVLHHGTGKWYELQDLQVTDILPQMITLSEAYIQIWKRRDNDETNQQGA
Outline: as §1

USP4 = target: T4, USP4 (UniProt Q13107)
T4 sequence (whole entry): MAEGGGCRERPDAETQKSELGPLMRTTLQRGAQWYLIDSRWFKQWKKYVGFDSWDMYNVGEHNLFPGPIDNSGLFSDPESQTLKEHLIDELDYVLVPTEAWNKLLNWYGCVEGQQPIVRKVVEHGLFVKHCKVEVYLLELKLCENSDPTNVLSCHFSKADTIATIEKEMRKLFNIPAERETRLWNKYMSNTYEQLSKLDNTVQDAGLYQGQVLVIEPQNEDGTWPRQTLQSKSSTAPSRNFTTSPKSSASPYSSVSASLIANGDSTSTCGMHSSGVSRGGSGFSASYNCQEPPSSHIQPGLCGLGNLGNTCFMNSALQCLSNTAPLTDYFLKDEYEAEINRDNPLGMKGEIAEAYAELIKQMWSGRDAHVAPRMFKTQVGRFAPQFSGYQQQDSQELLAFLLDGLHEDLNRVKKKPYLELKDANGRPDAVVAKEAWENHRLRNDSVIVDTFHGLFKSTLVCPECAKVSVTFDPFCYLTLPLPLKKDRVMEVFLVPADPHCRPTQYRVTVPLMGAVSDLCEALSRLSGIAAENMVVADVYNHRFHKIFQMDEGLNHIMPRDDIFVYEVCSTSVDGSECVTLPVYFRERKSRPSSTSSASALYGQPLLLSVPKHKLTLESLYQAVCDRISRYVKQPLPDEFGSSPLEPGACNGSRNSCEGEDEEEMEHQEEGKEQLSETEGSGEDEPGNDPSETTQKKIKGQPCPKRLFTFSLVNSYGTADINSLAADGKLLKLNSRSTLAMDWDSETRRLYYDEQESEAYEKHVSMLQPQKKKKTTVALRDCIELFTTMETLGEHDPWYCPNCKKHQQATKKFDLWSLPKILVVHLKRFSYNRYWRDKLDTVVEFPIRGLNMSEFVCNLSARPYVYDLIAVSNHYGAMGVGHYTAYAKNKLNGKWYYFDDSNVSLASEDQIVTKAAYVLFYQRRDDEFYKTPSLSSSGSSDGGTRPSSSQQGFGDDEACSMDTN
Outline: as §1

Measured: log2 ratio of Biotin-Ahx-Ub-VS probe labelling

Chain of USP34 (Q70CQ2 whole entry, the tested form may be a part): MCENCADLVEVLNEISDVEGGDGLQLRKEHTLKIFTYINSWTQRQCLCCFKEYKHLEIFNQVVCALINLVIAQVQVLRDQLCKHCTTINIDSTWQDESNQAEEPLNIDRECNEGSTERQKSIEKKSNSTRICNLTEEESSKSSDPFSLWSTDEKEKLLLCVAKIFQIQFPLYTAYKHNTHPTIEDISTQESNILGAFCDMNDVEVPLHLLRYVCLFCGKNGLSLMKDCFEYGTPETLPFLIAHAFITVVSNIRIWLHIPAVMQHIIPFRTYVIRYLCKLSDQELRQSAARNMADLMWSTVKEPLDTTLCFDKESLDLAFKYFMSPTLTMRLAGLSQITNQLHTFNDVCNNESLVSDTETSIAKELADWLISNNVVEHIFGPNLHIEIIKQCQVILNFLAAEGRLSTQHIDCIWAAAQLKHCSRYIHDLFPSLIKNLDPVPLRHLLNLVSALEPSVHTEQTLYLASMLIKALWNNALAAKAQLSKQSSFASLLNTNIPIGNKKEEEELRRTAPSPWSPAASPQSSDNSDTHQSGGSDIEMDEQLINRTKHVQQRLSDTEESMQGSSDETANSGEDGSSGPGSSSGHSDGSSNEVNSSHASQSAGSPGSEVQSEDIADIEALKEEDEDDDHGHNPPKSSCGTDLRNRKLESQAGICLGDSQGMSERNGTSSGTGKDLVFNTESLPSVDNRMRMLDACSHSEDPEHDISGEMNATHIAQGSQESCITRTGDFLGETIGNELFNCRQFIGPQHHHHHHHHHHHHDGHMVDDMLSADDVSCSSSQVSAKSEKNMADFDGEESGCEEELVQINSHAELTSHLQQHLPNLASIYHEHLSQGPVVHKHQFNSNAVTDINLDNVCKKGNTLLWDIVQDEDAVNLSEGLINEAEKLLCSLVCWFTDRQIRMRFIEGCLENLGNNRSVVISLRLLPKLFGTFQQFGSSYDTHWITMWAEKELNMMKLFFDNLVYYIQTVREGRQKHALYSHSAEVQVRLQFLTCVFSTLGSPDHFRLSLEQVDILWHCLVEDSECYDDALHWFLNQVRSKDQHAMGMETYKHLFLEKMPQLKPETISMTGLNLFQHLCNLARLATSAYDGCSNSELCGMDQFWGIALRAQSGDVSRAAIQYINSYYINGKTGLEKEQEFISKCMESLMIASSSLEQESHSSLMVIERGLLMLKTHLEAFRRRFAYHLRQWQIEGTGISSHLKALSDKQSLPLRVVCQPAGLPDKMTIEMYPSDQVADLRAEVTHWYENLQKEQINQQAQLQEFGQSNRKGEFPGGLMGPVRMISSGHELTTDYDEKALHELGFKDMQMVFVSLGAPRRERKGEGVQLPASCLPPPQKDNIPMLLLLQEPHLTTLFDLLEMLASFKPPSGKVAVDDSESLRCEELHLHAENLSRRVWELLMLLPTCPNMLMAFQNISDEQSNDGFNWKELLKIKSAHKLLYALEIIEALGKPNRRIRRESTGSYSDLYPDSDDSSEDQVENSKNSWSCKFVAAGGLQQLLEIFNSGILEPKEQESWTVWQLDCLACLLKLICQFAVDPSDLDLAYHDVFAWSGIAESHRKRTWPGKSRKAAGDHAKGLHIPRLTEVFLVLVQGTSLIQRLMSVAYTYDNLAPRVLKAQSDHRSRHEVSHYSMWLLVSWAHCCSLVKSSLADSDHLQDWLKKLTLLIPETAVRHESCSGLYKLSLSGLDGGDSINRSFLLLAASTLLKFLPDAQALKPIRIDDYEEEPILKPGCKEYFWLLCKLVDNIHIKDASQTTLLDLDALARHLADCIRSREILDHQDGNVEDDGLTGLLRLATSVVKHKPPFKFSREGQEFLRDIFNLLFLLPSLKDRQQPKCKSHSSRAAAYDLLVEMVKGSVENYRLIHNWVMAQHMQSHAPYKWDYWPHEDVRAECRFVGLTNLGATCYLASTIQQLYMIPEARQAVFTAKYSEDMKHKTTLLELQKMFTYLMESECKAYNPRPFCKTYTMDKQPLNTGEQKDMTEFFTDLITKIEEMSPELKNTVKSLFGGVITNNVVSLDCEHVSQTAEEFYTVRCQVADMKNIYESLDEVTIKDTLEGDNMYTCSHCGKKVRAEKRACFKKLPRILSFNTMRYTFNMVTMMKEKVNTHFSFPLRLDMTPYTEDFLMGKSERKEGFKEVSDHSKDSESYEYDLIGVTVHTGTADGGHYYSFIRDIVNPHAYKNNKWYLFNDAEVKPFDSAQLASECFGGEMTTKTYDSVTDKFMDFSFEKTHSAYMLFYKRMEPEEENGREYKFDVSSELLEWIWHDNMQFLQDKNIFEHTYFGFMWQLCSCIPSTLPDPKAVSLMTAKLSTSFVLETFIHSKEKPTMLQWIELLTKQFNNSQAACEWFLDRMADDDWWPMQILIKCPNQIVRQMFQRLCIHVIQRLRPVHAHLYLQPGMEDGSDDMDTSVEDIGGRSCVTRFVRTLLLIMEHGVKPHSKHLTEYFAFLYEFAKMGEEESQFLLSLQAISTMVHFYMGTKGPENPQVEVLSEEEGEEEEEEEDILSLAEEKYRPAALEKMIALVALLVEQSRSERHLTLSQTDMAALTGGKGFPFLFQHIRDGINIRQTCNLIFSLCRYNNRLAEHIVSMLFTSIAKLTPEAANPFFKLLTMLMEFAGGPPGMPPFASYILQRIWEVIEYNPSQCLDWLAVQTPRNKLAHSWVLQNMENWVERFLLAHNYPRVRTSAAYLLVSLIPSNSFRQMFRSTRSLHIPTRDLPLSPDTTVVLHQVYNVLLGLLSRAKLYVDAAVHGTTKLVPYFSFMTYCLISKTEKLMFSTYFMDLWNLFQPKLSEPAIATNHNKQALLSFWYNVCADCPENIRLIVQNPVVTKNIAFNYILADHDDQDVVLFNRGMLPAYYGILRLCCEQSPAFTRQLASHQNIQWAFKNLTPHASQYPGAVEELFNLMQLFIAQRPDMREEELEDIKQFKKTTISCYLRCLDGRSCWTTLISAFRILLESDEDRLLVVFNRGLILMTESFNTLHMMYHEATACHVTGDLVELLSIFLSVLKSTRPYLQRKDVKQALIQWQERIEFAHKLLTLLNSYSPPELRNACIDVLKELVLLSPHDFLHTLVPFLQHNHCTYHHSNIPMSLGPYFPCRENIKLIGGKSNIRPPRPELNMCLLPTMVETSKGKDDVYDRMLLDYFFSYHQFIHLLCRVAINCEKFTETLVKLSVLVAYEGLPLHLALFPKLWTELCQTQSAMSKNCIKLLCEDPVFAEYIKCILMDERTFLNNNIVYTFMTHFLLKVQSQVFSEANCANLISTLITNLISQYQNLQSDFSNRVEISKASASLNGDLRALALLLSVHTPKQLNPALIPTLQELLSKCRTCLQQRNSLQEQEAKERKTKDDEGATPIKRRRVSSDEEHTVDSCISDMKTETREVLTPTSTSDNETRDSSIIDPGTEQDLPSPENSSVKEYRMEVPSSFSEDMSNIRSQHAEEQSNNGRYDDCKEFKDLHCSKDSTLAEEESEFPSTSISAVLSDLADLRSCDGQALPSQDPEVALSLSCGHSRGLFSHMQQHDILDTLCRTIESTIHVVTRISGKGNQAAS

O=C(CCl)N1CCc2sccc2C1
inactive: USP34 -0.165 | USP36 -0.212 | USP38 -0.305 | USP39 0.0206 | USP4 -0.861
